The panel holds about 83,000 compounds, 20% with a hit somewhere; the sample as a whole holds those more often.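 Cells were grown in 96-well plates and exposed to the test compound at a single concentration for 48 hours; results are reported as percent growth, with values below 10 considered active.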 Values without a mark were called inactive. Active and inactive are the calls of the source.

Test systems include HT29 colon; SNB-19 CNS; U251 CNS; PC-3 prostate; SK-MEL-5 melanoma; UACC-62 melanoma; LOX IMVI melanoma; SK-MEL-28 melanoma; SNB-75 CNS; SK-MEL-2 melanoma.
Common to all, as to experiment: NCI-60 one-dose screen, 48 h (100 = growth as untreated, 0 = no growth, -100 = all killed)
Common to all, as to conditions: 10 µM unless noted

With `Clc1nc(Cl)c2ncn(-c3ccccc3)c2n1`, the growth in the assay on HT29 colon is 43.4%; in the assay on SNB-19 CNS it was 103%; in the assay with U251 CNS it was 42.7%; in the assay on PC-3 prostate it was 95.7%; in the assay on SK-MEL-5 melanoma, 78.6%; with UACC-62 melanoma, 69%. In addition, the growth with LOX IMVI melanoma is 0.438% (active); in the assay with SK-MEL-28 melanoma it was 91.1%.

On to `CCCCCCCC1(C)NC(=O)NC1=O` (stereo not given), for which the growth in the assay on HT29 colon is 114%; in the assay on SNB-75 CNS, 84.5%; with U251 CNS, 99.5%; in the assay with SK-MEL-5 melanoma it was 106%; with UACC-62 melanoma, 106%; in the assay on LOX IMVI melanoma, 103%. Further, the growth in the assay with SK-MEL-28 melanoma was 87.7%.

With `CC(=O)Oc1ccc(C2OC(c3ccc4ccccc4c3OC(C)=O)=NN2C(C)=O)c(OC(C)=O)c1` (stereo not given), the growth in the assay with HT29 colon was 27.2%; with SNB-19 CNS, 36.9%; in the assay with U251 CNS it was 13.2%; in the assay with PC-3 prostate, 24.5%; in the assay on SK-MEL-5 melanoma it was -9.16% (active); in the assay on LOX IMVI melanoma it was 4.67% (active). For the same compound, the growth is 37.9% with SK-MEL-28 melanoma and 13% with SK-MEL-2 melanoma.

For the compound `Fc1ccc(-c2nnc(-c3c(-c4ccc(F)cc4)nc4ncccn34)o2)cc1`, the growth in the assay with SNB-75 CNS is 102%; in the assay with SNB-19 CNS, 107%; in the assay with U251 CNS it was 107%; with PC-3 prostate, 104%; in the assay on SK-MEL-5 melanoma, 95.4%; with UACC-62 melanoma, 100%. Further, the values for the growth in the assay on LOX IMVI melanoma and in the assay with SK-MEL-28 melanoma were 96.4% and 101%, respectively.

Take `CCC(C)CC(CC)NCCN1CCN(C(CC)CC(C)CC)C1=S` (stereo not given): the growth in the assay on HT29 colon is -24.6% (active); in the assay with SNB-19 CNS, 47.1%; in the assay on U251 CNS, 25.2%; with PC-3 prostate, 33.4%; in the assay on UACC-62 melanoma, 23.9%; in the assay on LOX IMVI melanoma, -0.0423% (active). Moreover, the figures for the growth with SK-MEL-28 melanoma and in the assay with SK-MEL-2 melanoma were 20.3% and 94.1%, respectively.

Regarding `CCOC(=O)C1C(=O)OC2CCCCC21` (stereo not given), the growth was 110% in the assay with HT29 colon; 97.6% with SNB-19 CNS; 101% in the assay with U251 CNS; 107% in the assay on PC-3 prostate; 114% in the assay with SK-MEL-5 melanoma; 99.8% in the assay with UACC-62 melanoma. Besides, the growth was 105% in the assay on LOX IMVI melanoma, 109% in the assay with SK-MEL-28 melanoma and 118% with SK-MEL-2 melanoma.

For `O=C1N(C2CCCCC2)C(=O)N1C1CCCCC1`, the growth is 44.9% with HT29 colon; 68.6% with SNB-19 CNS; 48% with U251 CNS; -3% (active) in the assay on PC-3 prostate; 16.9% in the assay with SK-MEL-5 melanoma; 38.9% in the assay with UACC-62 melanoma. Further, the growth was 31% with LOX IMVI melanoma and -7.37% (active) with SK-MEL-2 melanoma.

`CN=C(NC)N/N=C(C)\C=N\NC(=NC)NC`: the growth with HT29 colon is 104%; in the assay on SNB-19 CNS, 99.4%; with U251 CNS, 98.8%; with PC-3 prostate it was 94.8%; with UACC-62 melanoma, 97.5%; in the assay on LOX IMVI melanoma, 109%. Further, the growth is 110% with SK-MEL-28 melanoma and 117% with SK-MEL-2 melanoma.

As for `CC(C)(C)c1ccc(C(O)CCCN2CCC(C(O)(c3ccccc3)c3ccccc3)CC2)cc1` (stereo not given), the growth with HT29 colon is -92.7% (active); in the assay with SNB-19 CNS, 4.49% (active); in the assay with U251 CNS it was -85.4% (active); with PC-3 prostate it was -4.17% (active); with UACC-62 melanoma, -98.1% (active); with LOX IMVI melanoma, -93.9% (active). Also, the growth in the assay with SK-MEL-2 melanoma is -76.1% (active).

Turning to `O=C1C[C@@H]2/C(=C(O)\C=C\c3ccccc3)C(=O)C=C[C@@H]2O1`, the growth in the assay with HT29 colon is -53.2% (active); in the assay on SNB-19 CNS, 58.7%; in the assay with U251 CNS, 1.95% (active); in the assay on PC-3 prostate, 37.8%; with SK-MEL-5 melanoma it was 39.7%; in the assay with UACC-62 melanoma, -50.7% (active). The growth was -68% (active) in the assay with LOX IMVI melanoma, -23.7% (active) in the assay with SK-MEL-28 melanoma and -35% (active) in the assay on SK-MEL-2 melanoma.

Take `Nc1nc(SCC2(CCl)COC2)c2[nH]cnc2n1`: the growth with HT29 colon was 99.2%; in the assay on SNB-19 CNS, 99.2%; with U251 CNS, 101%; in the assay on PC-3 prostate, 93.5%; in the assay on SK-MEL-5 melanoma, 107%; with UACC-62 melanoma, 96.2%. For the same compound, the growth in the assay on LOX IMVI melanoma is 95.8%; in the assay with SK-MEL-28 melanoma, 103%; with SK-MEL-2 melanoma, 97.1%.

As to `COc1ccc(-c2c(N)noc2-c2cc(OC)c3c(c2)OCCO3)cc1`, the growth in the assay on HT29 colon was 8.42% (active); in the assay with SNB-19 CNS, 46.2%; in the assay on U251 CNS, 25.5%; in the assay with PC-3 prostate it was 26.8%; in the assay with SK-MEL-5 melanoma, -21.3% (active); in the assay with UACC-62 melanoma it was 32.7%. Moreover, the growth in the assay on LOX IMVI melanoma was 19.6%; in the assay on SK-MEL-2 melanoma it was 49.9%.

As for `O=C1/C(=C/c2ccc([N+](=O)[O-])o2)Oc2ccc(Br)cc21`, the growth in the assay on SNB-75 CNS is 85.5%; in the assay with SNB-19 CNS, 105%; with U251 CNS, 93.6%; in the assay with PC-3 prostate it was 91.3%; in the assay on SK-MEL-5 melanoma, 82.5%; with UACC-62 melanoma it was 34.8%. The growth with LOX IMVI melanoma is 5.15% (active); with SK-MEL-28 melanoma, 70.8%; in the assay on SK-MEL-2 melanoma, 56.6%.

For `NC(N)=NC(N)=NCCCc1ccccc1`, the growth is 57.5% [100 µM] with SNB-75 CNS; 77.8% [100 µM] in the assay on SNB-19 CNS; 83.7% [100 µM] with U251 CNS; 52.7% [100 µM] in the assay with PC-3 prostate; 28.6% [100 µM] in the assay on SK-MEL-5 melanoma; 88.4% [100 µM] with UACC-62 melanoma. Moreover, the growth was 57.4% [100 µM] in the assay on LOX IMVI melanoma and 97% [100 µM] with SK-MEL-28 melanoma.

With `Cc1c(C(N)=O)sc2c1c(=O)n(Cc1ccccc1)c1nnc(S(=O)(=O)CC(=O)Nc3ccc(Cl)cc3)n21`, the growth is 21.9% in the assay on HT29 colon; 64.9% in the assay on SNB-19 CNS; 35.2% in the assay on U251 CNS; 35% in the assay on PC-3 prostate; 55.2% in the assay with SK-MEL-5 melanoma; 67.4% in the assay with UACC-62 melanoma. The growth in the assay with LOX IMVI melanoma is 44.1%; in the assay on SK-MEL-2 melanoma it was 33.1%.

Consider `Cc1cc2cn3c4cccnc4[nH]c(=O)c3c2cc1C`, for which the growth with SNB-75 CNS is 79.3%; in the assay on SNB-19 CNS, 56.4%; with U251 CNS it was -71.2% (active); in the assay on PC-3 prostate it was 67.7%; with SK-MEL-5 melanoma, 44.4%; in the assay on UACC-62 melanoma, 61.2%. The growth in the assay with LOX IMVI melanoma is -68.5% (active); in the assay on SK-MEL-28 melanoma, 86.6%.
